Screening results (PubChem)
Shown are actives, neighbours in structure and some others; about 9.9% of the full set was active somewhere.
KB-3-1 tox – kills parental KB-3-1 adenocarcinoma cells; AID 1347075; KB-3-1 viability, CellTiter-Glo ATP luminescence, 72 h; 400,000 compounds, 1.4% hits; Potency, µM (series often up to 46.1 µM), usual class: cytotoxic; also: potency is read from the fitted curve at half-maximal effect; % is scaled to controls: 0 for no effect and ±100 for the full control effect; nearly all actives have a fitted effect of over 60% in size
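Using CellTiter-Glo luminescence, growth of non-resistant KB-3-1 adenocarcinoma cells is assessed 72 h after pin-tool compound addition at 37 °C. Normalized responses across the concentration series yield fitted curves.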
MCF10A rerep – induces DNA re-replication in MCF 10a normal breast cells; MCF 10A DNA re-replication, Hoechst nuclear intensity, 48 h; Potency, µM (doses to about 46.1 µM), for the others: at the top dose activity, positive = re-replication, actives largely listed as activators; 350,000 compounds, 2.9% hits; also: potency is read from the fitted curve at half-maximal effect; % of control where 0% means no effect; nearly all actives have a fitted effect of over 50% in size
SW480 rerep – DNA re-replication induction in SW480 cells. SW480 DNA re-replication, Hoechst DNA content imaging, 48 h. Potency, µM (titrated, usually from 46.1 µM), without a hit: at the top dose re-replication activation, hits mostly activators. 340,000 compounds, 1.8% hits; also: potency is read from the fitted curve at half-maximal effect; % of control where 0% means no effect; nearly all actives have a fitted effect of over 55% in size
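SW480 cells exposed to compounds for 48 hr at 37 C, 5% CO2, then Hoechst-stained 40 min. Nuclear DNA content imaged by fluorescence scanning (405 nm excitation, 500-530 nm emission); re-replication scored as increased high-intensity nuclei.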
KB-V1 MDR tox – KB-V1 MDR subline cytotoxicity. 400,000 compounds, 3.4% hits. Potency, µM (top dose mostly 46.1 µM), hits mostly cytotoxic. KB-V1 MDR cells viability, CellTiter-Glo, 72 h; also: potency is read from the fitted curve at half-maximal effect; % is scaled to controls: 0 for no effect and ±100 for the full control effect; nearly all actives have a fitted effect of over 60% in size
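Drug-selected KB-V1 cells, grown in DMEM lacking phenol red with 10% FBS, receive compound titrations; after three days at 37 degrees C, surviving cell ATP is quantified by CellTiter-Glo luminescence and responses normalized and curve-fitted.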
IL1B secr inh – inhibitors of inflammasome signaling (IL-1 beta secretion); THP-1 LPS/ATP IL-1B secretion, AlphaLISA, 16 h; hits give low values; 360,000 compounds, 4.7% hits; activity change, % at 57.5 µM; in the data active = activity change below about -50%; inconclusive = mostly about -30% to -49%; also: % is scaled to controls: 0 for no effect and ±100 for the full control effect
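THP-1 cells pretreated 1 hr with compounds (up to 57.5 uM final), then stimulated with LPS (250 ng/mL final) plus ATP (1.25 mM final); secreted IL-1B measured by AlphaLISA after 16 hr, decreased signal indicating inhibition.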
The depositor's hits bear a star; ! = a repeat was not active. Unless noted, calls follow the shape of the dose curve; as a rule, active = well fitted curve in the direction sought with a large enough effect; inconclusive = small, poorly fitted or top-dose-only effect, or another doubt; inactive = no such curve, though single readings can be large; an effect the other way counts as inactive or inconclusive.

How did COc1cc2cc(C(c3nnnn3C3CCCC3)N(C)C3CCCCC3)c(=O)[nH]c2cc1OC (stereo unspecified) do in these assays?
KB-3-1 tox: inactive; MCF10A rerep: -23%; SW480 rerep: -2%; KB-V1 MDR tox: inactive; IL1B secr inh: -7

Results for COc1ccc(NC(=O)Cn2ccc3c(OC)cccc3c2=O)cc1 ?
KB-3-1 tox: inactive; MCF10A rerep: -6%; SW480 rerep: 5%; KB-V1 MDR tox: inactive; IL1B secr inh: -7

Results for CC1CCN(c2ccccc2NC(=S)NC(=O)c2ccco2)CC1 ?
KB-3-1 tox: inactive; MCF10A rerep: 18µM*; SW480 rerep: 9%; KB-V1 MDR tox: 18µM*; IL1B secr inh: 3

What do the screens show for `Cc1ccc(-n2nc(C)c3c(C(=O)OCC(=O)N(C)C4CCS(=O)(=O)C4)cc(-c4ccccc4)nc32)cc1` (stereo unspecified)?
KB-3-1 tox: inactive; MCF10A rerep: 21µM*!; SW480 rerep: 4%; KB-V1 MDR tox: inactive; IL1B secr inh: -4

What do the screens show for `COc1ccc(CCN2C(=O)CSC2=Nc2ccc(C(C)C)cc2)cc1OC`?
KB-3-1 tox: 3.7µM*; MCF10A rerep: 16µM*; SW480 rerep: 9.2µM*; KB-V1 MDR tox: 3.3µM*

Results for COC(=O)c1ccccc1NC(=O)CSc1nc2ccsc2c(=O)n1CCCCC(=O)O ?
KB-3-1 tox: inactive; KB-V1 MDR tox: inactive; IL1B secr inh: 9

What do the screens show for `Cc1ccc(Cl)cc1NC(=S)N(CCN(C)C)C(C)c1ccccn1` (stereo unspecified)?
KB-3-1 tox: inactive; MCF10A rerep: -7%; SW480 rerep: -2%; KB-V1 MDR tox: inactive; IL1B secr inh: -73*

What do the screens show for `CCN(C(=O)Cc1ccc(Br)cc1)C1CCCCC1`?
KB-3-1 tox: inactive; MCF10A rerep: 9%; SW480 rerep: 16%; KB-V1 MDR tox: inactive; IL1B secr inh: 17

How did COC(=O)c1cccc(NC(=O)NC23CC4CC(CC(C4)C2)C3)c1 do in these assays?
KB-3-1 tox: inactive; MCF10A rerep: 21%; SW480 rerep: inconclusive; KB-V1 MDR tox: inactive; IL1B secr inh: -1

How did CCC(CCNC(=O)c1ccccc1)(CCNC(=O)c1ccccc1)[N+](=O)[O-] do in these assays?
KB-3-1 tox: inactive; MCF10A rerep: 2%; SW480 rerep: -3%; KB-V1 MDR tox: 21µM*; IL1B secr inh: -15

What do the screens show for `O=C(Nc1ccccc1)/C(=C\c1ccc2c(c1)OCO2)NC(=O)c1ccco1`?
KB-3-1 tox: inactive; MCF10A rerep: 9.2µM*; SW480 rerep: inconclusive; KB-V1 MDR tox: inactive; IL1B secr inh: 3

Results for CN(Cc1ccccc1)C(=O)COC(=O)c1cc(Cl)nc(Cl)c1 ?
KB-3-1 tox: inactive; MCF10A rerep: -1%; SW480 rerep: -5%; KB-V1 MDR tox: inactive; IL1B secr inh: 22

Results for c1ccc(CCNc2nc(-c3ccncc3)cs2)cc1 ?
KB-3-1 tox: inactive; MCF10A rerep: inconclusive; SW480 rerep: -1%; KB-V1 MDR tox: inconclusive; IL1B secr inh: -60*

How did COc1ccc(C(C)=O)cc1CSc1nnc(Nc2ccccc2)s1 do in these assays?
KB-3-1 tox: inconclusive; MCF10A rerep: 5%; SW480 rerep: 1%; KB-V1 MDR tox: 8.2µM*; IL1B secr inh: -28

What do the screens show for `CNCCC=C1c2ccccc2C=Cc2ccccc21`?
KB-3-1 tox: inactive; MCF10A rerep: 15%; SW480 rerep: inconclusive; KB-V1 MDR tox: inconclusive; IL1B secr inh: -51*

Results for CC(c1ccco1)N(C(=O)c1cccc(Br)c1)c1ccccn1 (stereo unspecified) ?
KB-3-1 tox: inactive; MCF10A rerep: 8%; SW480 rerep: -8%; KB-V1 MDR tox: inactive; IL1B secr inh: -19

How did COc1ccc(C(=O)c2cn(Cc3cccc(C)c3)c3cc4c(cc3c2=O)OCO4)cc1 do in these assays?
KB-3-1 tox: inactive; KB-V1 MDR tox: inactive

Results for O=C1CC(c2ccccc2)=Nc2ccccc2N1 ?
KB-3-1 tox: inactive; MCF10A rerep: 8%; SW480 rerep: -4%; KB-V1 MDR tox: inactive; IL1B secr inh: 14

Results for CCOC(=O)c1c(C)[nH]c(C)c1C(=O)COC(=O)c1nc2nccc(C)n2n1 ?
KB-3-1 tox: inactive; MCF10A rerep: 0%; SW480 rerep: -13%; KB-V1 MDR tox: inactive; IL1B secr inh: 26

Results for O=C(NCC1CCCO1)c1cc2n(n1)C(C(F)(F)F)CC(c1ccc(F)cc1)N2 (stereo unspecified) ?
KB-3-1 tox: inactive; MCF10A rerep: 11%; SW480 rerep: -5%; KB-V1 MDR tox: 21µM*; IL1B secr inh: -4

What do the screens show for `COc1ccccc1NC(=S)N1CCNC(=O)C1CC(=O)Nc1cccc(C)c1` (stereo unspecified)?
KB-3-1 tox: inactive; MCF10A rerep: -2%; SW480 rerep: -3%; KB-V1 MDR tox: inconclusive; IL1B secr inh: -14

How did COc1ccc(NC(=O)c2ccc(C(=O)c3cc(OC)ccc3OC)cc2)cc1 do in these assays?
KB-3-1 tox: inactive; MCF10A rerep: -1%; SW480 rerep: -22%; KB-V1 MDR tox: inactive; IL1B secr inh: 19

Results for C/C(=N\NC(=O)Cc1ccc(Cl)cc1)c1ccccc1O ?
KB-3-1 tox: inconclusive; MCF10A rerep: 5%; SW480 rerep: 15µM*; KB-V1 MDR tox: inconclusive; IL1B secr inh: 74

Results for C#CCn1c(S(=O)(=O)Cc2ccc(C)cc2)nc(-c2ccccc2)c1-c1ccccc1 ?
KB-3-1 tox: 6.5µM*; MCF10A rerep: 27%; SW480 rerep: inconclusive; KB-V1 MDR tox: 6.5µM*; IL1B secr inh: inconclusive

How did CCSc1nsc(NC(=O)Nc2cccc(F)c2)n1 do in these assays?
KB-3-1 tox: inconclusive; MCF10A rerep: 16µM*; SW480 rerep: inconclusive; KB-V1 MDR tox: inconclusive; IL1B secr inh: -95*

Results for O=S(=O)(NCCN1CCOCC1)c1ccc2c(c1)OCCO2 ?
KB-3-1 tox: inactive; MCF10A rerep: -2%; SW480 rerep: 7%; KB-V1 MDR tox: inactive; IL1B secr inh: -74*

How did COc1nc(OC)nc(N2CCC(C(=O)NCC3CCCCC3)CC2)n1 do in these assays?
KB-3-1 tox: inactive; MCF10A rerep: 1%; SW480 rerep: -15%; KB-V1 MDR tox: 18µM*; IL1B secr inh: 1

Results for O=C(NCc1ccco1)c1cccnc1-c1nc2ccccc2s1 ?
KB-3-1 tox: inactive; MCF10A rerep: 3%; SW480 rerep: -2%; KB-V1 MDR tox: 13µM*; IL1B secr inh: -3

Results for CCN(CC)C(=O)c1[nH]cnc1C(=O)Nc1ccc(Cl)cc1 ?
KB-3-1 tox: inactive; MCF10A rerep: 11%; SW480 rerep: -5%; KB-V1 MDR tox: inactive; IL1B secr inh: -9
